# ELG1 repair inh: ELG1-dependent DNA repair inhibition; HEK293T ELG1-luciferase reporter, luminescence, 16 h; DNA damage induced by 5-fluorouridine; Potency, µM (highest dose often 46.1 µM), for inactives: at the highest dose activity change, negative = inhibition, actives largely listed as inhibitors; 330,000 tested, 2.3% active; AID 504467; note: % is set by controls: 0 for no effect and ±100 for the full control effect; nearly all actives have a fitted effect of over 55% in size
#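 Cells (2,000 per well) received 5-fluorouridine plus test compound or DMSO and were incubated 16 hr at 37 °C, 5% CO2. Luciferase activity was read by luminescence 30 min after ONE-Glo addition; signal suppression marked inhibition of damage-induced ELG1 function.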
# FLuc counter: firefly luciferase modulation, counter-screen for miR-21 project | P08659 | purified FLuc, Km substrates, luminescence inhibition | Potency, µM (highest dose often 57.5 µM), inactives show at the top dose activity change, negative = inhibition, actives largely listed as inhibitors | 360,000 tested, 6.9% active;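 note: plate controls were vehicle for no effect and reference inhibitor for full effect; nearly all actives have a fitted effect of over 55% in size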
# Target sequence (P08659 whole entry, looked up): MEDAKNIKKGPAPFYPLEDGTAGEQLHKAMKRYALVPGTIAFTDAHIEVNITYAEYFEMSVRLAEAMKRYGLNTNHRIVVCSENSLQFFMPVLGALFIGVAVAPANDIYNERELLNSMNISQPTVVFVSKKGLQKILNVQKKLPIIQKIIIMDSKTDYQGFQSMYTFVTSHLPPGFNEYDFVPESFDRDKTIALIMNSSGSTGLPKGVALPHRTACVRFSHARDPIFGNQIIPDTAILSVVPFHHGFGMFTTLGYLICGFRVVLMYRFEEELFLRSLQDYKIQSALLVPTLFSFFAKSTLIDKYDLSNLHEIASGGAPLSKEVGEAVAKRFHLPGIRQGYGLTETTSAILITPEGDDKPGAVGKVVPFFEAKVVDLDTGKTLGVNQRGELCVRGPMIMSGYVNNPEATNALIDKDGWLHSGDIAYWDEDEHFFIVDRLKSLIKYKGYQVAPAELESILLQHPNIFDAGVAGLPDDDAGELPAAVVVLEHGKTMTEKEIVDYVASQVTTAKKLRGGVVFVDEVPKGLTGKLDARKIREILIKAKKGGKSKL
#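 Biochemical qHTS of compounds, final roughly 60 µM downward over six points, against 10 nM purified firefly luciferase using Km concentrations of substrates (10 uM D-luciferin, 10 uM ATP) in Tris acetate pH 7.5 buffer; luminescence output.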
# SMN2 splice up: SMN2 splice variant enhancement; HEK293 SMN2-luciferase splicing reporter, luminescence, 30-36 h; Potency, µM (top dose mostly 46.1 µM), for inactives: at the highest dose activity change, positive = activation, actives largely listed as activators; 210,000 tested, 2.8% active; AID 1458; note: % of control where 0% means no effect; nearly all actives have a fitted effect of over 55% in size
#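 qHTS luciferase splicing reporter: luminescence rises when SMN2 exon 7 is included in transfected HEK293 cells. Compound exposure lasted 30-36 h at 37C, with 4.5 mM final sodium butyrate as control, followed by a ONE-Glo read.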
# ELG1 genotox: induces genotoxicity in HEK293T cells with luciferase-tagged ELG1. HEK293T ELG1-luciferase reporter, luminescence, 16 h. Potency, µM (doses to about 46 µM), for the others: top-dose activity change, positive = activation, actives largely listed as activators. 330,000 tested, 1.3% active. AID 504466; note: % of control where 0% means no effect; nearly all actives have a fitted effect of over 60% in size
#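 16 hr compound incubation (37 °C, 5% CO2) of HEK293T cells carrying luciferase-tagged ELG1; luciferase then measured by ONE-Glo luminescence after 30 min at RT.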
# Rab9 prom act: Rab9 promoter activation; Huh7 Rab9 promoter-luciferase reporter, luminescence, 24 h; 320,000 tested, 2.8% active; AID 485297; Potency, µM (highest dose often 9.22 µM), for the others: at the highest dose activation, negative = inhibition, most hits filed as activators; note: % of control where 0% means no effect; nearly all actives have a fitted effect of over 60% in size
#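 Luminescence from Amplite-detected luciferase (10 minutes, ambient) reports Rab9 promoter activation. Before that, stable Rab9-luciferase Huh7 cells (1500/well, reduced-serum OP-MEM I plus 10% FBS) were exposed to compound for 24 hours at 37C.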
# NPC1 promoter act: NPC1 promoter activation | Huh7 NPC1 promoter luciferase reporter, 24 h | Potency, µM (titrated, usually from 9.22 µM), inactives show at the top dose activation, usual class: activators | 320,000 tested, 2.4% active; note: % of control where 0% means no effect; nearly all actives have a fitted effect of over 60% in size
#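 Quantitative HTS used a cell-based reporter: Huh7 cells stably bearing the NPC1 promoter upstream of luciferase were treated with compounds for 24 h, and promoter activation was read as luminescence.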
# Active calls of the source: *; ? = inconclusive; / = not tested or not shown. In the library only some 9.3% were active in any assay of this set; here they are far more common. Calls come from the whole dose curve; as a rule, active = well fitted curve in the direction sought with a large enough effect; inconclusive = small, poorly fitted or top-dose-only effect, or another doubt; inactive = no such curve, though single readings can be large; an effect the other way counts as inactive or inconclusive. Potency is the fitted concentration of half-maximal effect.
SMILES,ELG1 repair inh,FLuc counter,SMN2 splice up,ELG1 genotox,Rab9 prom act,NPC1 promoter act
C=CC[C@H](CC(=O)N(CCO)Cc1ccccc1)C(=O)NCCOC(=O)[C@@H](CC=C)CC(=O)OC(C)(C)C,-5.4%,/,/,-0.7%,/,/
O=c1oc2cc(O)ccc2cc1-c1ccccc1,?,23.9µM*,/,?,4.5%,?
Cc1cccc(-n2nc(C)c(C(=O)Nc3cc(C)ccc3C)c2-n2cccc2)c1,/,-9.6%,/,/,/,/
COc1cccc(CNC(=O)c2ccc3c(c2)nc2n3CCOC2)c1,/,-6.4%,/,/,/,/
C(=N\Nc1nc2ccccc2[nH]1)/c1cccc2cccnc12,?,0.426µM*,/,?,-15.1%,25.7%
Cc1cccc(NC(=O)CNC(=O)c2ccc3c(c2)OCO3)n1,-1.0%,-12.7%,/,1.9%,-1.7%,-0.7%
COc1ccc(/C=N/NC(=O)c2ccc(C)cc2)cc1CN1CCN(c2ccc(F)cc2)CC1,?,-2.4%,-3.9%,1.3%,-5.5%,2.1%
Cc1ccc(OCCCN2C(=O)C(=O)c3cccc(C)c32)cc1,-0.1%,23.9µM*,-22.3%,-1.2%,7.2%,0.8%
O=C(Nc1ccc(Cl)c(C(F)(F)F)c1)c1ccncc1,7.1%,-6.4%,/,0.8%,1.5%,-3.0%
CCOc1ccc(-c2ccc(SCC(=O)N3CCN(c4ccccc4)CC3)nn2)cc1,17.8%,?,-15.8%,1.2%,-2.4%,2.7%
Cc1ccc(NC(=O)Nc2cnc3ccccc3c2)cc1,?,?,12.6µM*,?,1.26µM*,2.24µM*
Nc1c(-c2ccc(Cl)cc2)nnn1-c1ccccc1,?,?,/,?,2.24µM*,3.16µM*
CCOc1ccccc1C(=O)N(Cc1ccccc1F)C1CCS(=O)(=O)C1 (stereo unspecified),/,-1.7%,1.3%,/,/,/
CCC(=O)NC(=S)Nc1cccc(NC(=O)c2ccco2)c1,-3.2%,-18.2%,7.6%,-5.3%,3.0%,9.1%
CSCc1ccc(C(=O)N2CCCC(Nc3ccc4c(c3)OCCO4)C2)o1 (stereo unspecified),9.1%,?,/,-0.3%,-0.5%,1.6%
O=C1CC(c2ccco2)Sc2nc3ccccc3n21 (stereo unspecified),?,12µM*,11.5%,?,-2.9%,-0.8%
O=C(Nc1ccc(Br)cc1)c1cc(-c2ccc3c(c2)OCO3)on1,4.3%,-1.9%,/,3.8%,-11.3%,-9.0%
COc1ccccc1-c1cc(C(=O)NCCc2ccccc2)no1,?,9.53µM*,25.1µM*,13µM*,3.55µM*,?
NCCc1nnc(SCC(=O)Nc2cccc(Cl)c2)o1,16.9%,2.8%,/,0.4%,3.2%,-0.3%
O/C(=C\c1ccc2ccccc2n1)c1ccncc1,?,2.39µM*,/,?,1.41µM*,2.51µM*
CCOC(=O)C1CCCN(C(=O)CCC(=O)Nc2ccc3nc(N4CCOCC4)cc(C)c3c2)C1 (stereo unspecified),?,16.9µM*,/,?,?,?
O=C1C(=O)c2ccccc2C(O)=C1CCCCl,18.3µM*,-19.9%,/,-13.2%,-42.8%,-20.3%
CN1C(=O)c2cccc3c(S(=O)(=O)Nc4ccccc4F)ccc1c23,?,0.3%,/,5.8µM*,-0.3%,-7.8%
Cc1ccc(N2CC(C(=O)OCC(=O)c3ccc(C)c([N+](=O)[O-])c3)CC2=O)cc1 (stereo unspecified),-1.7%,8.4%,/,-1.6%,-7.8%,-3.0%
Cc1ccc(SSc2cc(C)ccc2N)c(N)c1,?,4.78µM*,/,14.9%,0.794µM*,1.12µM*
COc1cccc(NC(=O)c2oc3ccccc3c2NC(=O)C2CC2)c1,13µM*,1.8%,-37.3%,-25.9%,12.9%,0.9%
O=C(N/N=C/c1ccncc1)c1cc(-c2ccc(Br)s2)[nH]n1,4.2%,15.1µM*,/,0.7%,-2.0%,11.3%

# High-throughput results as filed in PubChem BioAssay.
